The source of these data is ChEMBL document CHEMBL3433997, “St. Jude Leishmania screening dataset” (2016).

By inhibition is commonly meant the relative decrease from the control value, in per cent.

Common to all, as to format: functional
The target in assay [1] is Solute carrier family 2, facilitated glucose transporter member 1 (Homo sapiens) (UniProt P11166). In words: ST_JUDE_LEISH: Cytotoxicity at 2uM final concentration against transgenic Leishmania Mexicana promastigotes LmGLUT1 that are glucose transport deficient and complemented with the human glucose transporter GLUT1. Activity is measured by DNA content using SYBR green in vitro.

In assay [2] the target is Hexose transporter 1 (Plasmodium falciparum) (UniProt O97467). Description: ST_JUDE_LEISH: Cytotoxicity at 2uM final concentration against transgenic Leishmania Mexicana promastigotes LmPfHT that are glucose transport deficient and complemented with the Plasmodium falciparum hexose transporter. Activity is measured by DNA content using SYBR green in vitro.
For assay [3], the target named is Glucose transporter (Leishmania mexicana) (UniProt O61059). Description: ST_JUDE_LEISH: Cytotoxicity at 2uM final concentration against transgenic Leishmania Mexicana promastigotes LmGT2 that are glucose transport deficient and complemented with the L. Mexicana glucose transporter 2. Activity is measured by DNA content using SYBR green in vitro.

Structures are written as SMILES.

Chain of Solute carrier family 2, facilitated glucose transporter member 1 (Homo sapiens) (P11166 whole entry): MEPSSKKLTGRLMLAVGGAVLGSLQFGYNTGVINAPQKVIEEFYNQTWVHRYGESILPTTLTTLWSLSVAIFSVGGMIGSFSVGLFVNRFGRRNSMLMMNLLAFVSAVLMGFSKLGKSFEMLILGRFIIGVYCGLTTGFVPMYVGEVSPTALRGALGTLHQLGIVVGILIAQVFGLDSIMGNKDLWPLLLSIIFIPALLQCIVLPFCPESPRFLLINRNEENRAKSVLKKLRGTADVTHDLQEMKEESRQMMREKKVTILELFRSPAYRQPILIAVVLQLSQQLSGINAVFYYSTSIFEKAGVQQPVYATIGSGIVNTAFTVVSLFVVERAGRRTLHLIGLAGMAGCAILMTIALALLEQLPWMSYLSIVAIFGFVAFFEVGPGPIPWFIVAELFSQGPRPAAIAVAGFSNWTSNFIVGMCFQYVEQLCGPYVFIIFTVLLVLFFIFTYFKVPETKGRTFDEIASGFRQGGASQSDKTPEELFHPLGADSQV

For the molecule `COc1ccc2nc3cc(Cl)ccc3c(NCCNCC(O)CO)c2n1` (stereo not drawn), the results for the inhibition in assay [1], in assay [2] and in assay [3] were 7.93%, 6.76% and 5.98%, respectively.
The like results for `O=C(Nc1cccc(CN2CCCN(Cc3cccc(O)c3)CC2)c1)c1ccc(-c2ccccc2)cc1` were, in that order, -3.92%, -2.77% and -0.17%.
The like results for `Cc1cnc(Nc2cccc(CCN3CCOCC3)c2)nc1NC(C)C` were, in that order, 9.35%, 9.73% and 2.69%.
For `Cc1nc2c(=O)sc3ccccc3c2n1Cc1ccccc1`, in that order: 0.4%, 7.03% and -1.55%.
Turning to `CCOC(=O)c1c(NC(=O)c2ccccc2)sc2c(O)c(CN(CC)CC)ccc12`, the inhibition was determined as 12% in assay [1], 5.42% in assay [2] and 2.36% in assay [3].
For `CN(C)c1ccc(Br)c(Br)c1`, in that order: 3.2%, 4.63% and -1.28%.
Take `CN1CCN(CC(=O)Nc2ccc(-c3ccc(-c4nc5ccccc5[nH]4)s3)cc2)CC1`: the results for the inhibition in assay [1], in assay [2] and in assay [3] were 1.26%, 3.57% and 2.3%, respectively.
The like results for `CCCCC1=CC2C(=O)C(C(=O)OC)=CN=C2C=C1OCc1ccccc1` (stereo not drawn) were, in that order, -0.41%, -2.57% and -1.77%.
Consider `N#Cc1cc(N(CCCOc2cccc(OC(F)(F)F)c2)Cc2ccccc2C(F)(F)F)ccc1C(F)(F)F`, for which the inhibition in assay [1] was -0.77%; in assay [2] it was -0.39%; in assay [3], 0.94%.
With `CC(=O)Nc1cccc(C(=O)Nc2cccc(-c3cccc(-c4nc5cc(F)ccc5[nH]4)c3)c2)c1`, the inhibition in assay [1] turned out to be 3.73%; in assay [2], 3.51%; in assay [3], 7.22%.
The like results for `CCOC(=O)c1cc(Cl)ccc1OCCCON1C(=N)N=C(N)NC1(C)C` were, in that order, 1.75%, 3.52% and 3.08%.
As for `Cc1ccc2nc(-c3ccc(/C=C/C(=O)NC4CCN(Cc5ccccc5)CC4)cc3)[nH]c2c1C`, the figures for the inhibition in assay [1], in assay [2] and in assay [3] were 8.42%, 8.63% and 9.58%, respectively.
For `O=C(Cn1cnc2c(nnn2Cc2ccccc2F)c1=O)Nc1ccc2c(c1)OCCO2`, in that order: 1.31%, 0.66% and -0.43%.
Consider `N#Cc1ccc2c(c1)CCN(CCC1CCC(NC(=O)/C=C/c3ccc(F)c4ccccc34)CC1)CC2` (stereo not drawn), for which the inhibition in assay [1] worked out at 16.1%; in assay [2], 20.9%; in assay [3], 11.4%.
With `N=C1N=C(N)NC2(CCCCC2)N1OCCCOc1cccc2ccccc12`, the inhibition is 54.1% in assay [1], 60% in assay [2] and 37.9% in assay [3].
The like results for `Cc1[nH]c(/C=C2\C(=O)Nc3ccc(S(=O)(=O)Cc4c(Cl)cccc4Cl)cc32)c(C)c1C(=O)N1CCC[C@@H]1CN1CCCC1` were, in that order, 1%, 0.58% and 2.26%.
For `Oc1ccc(CNCC2CCN(CC3CCCCC3)CC2)cc1`, the inhibition in assay [1] turned out to be 5.22%; in assay [2] it was 0.53%; in assay [3] it was 5.43%.
The like results for `Oc1cccc(-c2nc(-c3ccccc3)c(-c3ccc(Oc4ccc(-c5[nH]c(-c6cccc(O)c6)nc5-c5ccccc5)cc4)cc3)[nH]2)c1` were, in that order, 1.24%, 2.89% and 1.33%.
For `Nc1c(Cl)cc(C(O)CNCCCCCOCCc2ccccc2)cc1C(F)(F)F` (stereo not drawn), in that order: 8.73%, 4.17% and -2.01%.
The like results for `O=C(Nc1ccc(Cl)cc1)c1cc(Cl)ccc1NC(=O)C1CCc2ccccc2O1` (stereo not drawn) were, in that order, 5.48%, 2.53% and 1.56%.
In the case of `Cc1cc(=NN=Cc2cccc(F)c2)c2ccc(F)cc2[nH]1`, the inhibition in assay [1] came out at 10.5%; in assay [2] it was 7.85%; in assay [3] it was 7.27%.
Consider `CC(C)Cn1c(Sc2ccc(C#N)c([N+](=O)[O-])c2)nnc1-c1ccccc1Cl`, for which the inhibition in assay [1] is 3.45%; in assay [2], 4.02%; in assay [3], -0.31%.
Take `CC(C)(C)c1cc([N+](=O)[O-])cc(C(=O)Nc2ccccc2C(F)(F)F)c1O`: the inhibition was 0.47% in assay [1], -0.82% in assay [2] and -1.86% in assay [3].
The like results for `CCN(CC)c1ccc(C(=O)Cn2ccc(=N)cc2)cc1` were, in that order, 1.35%, -0.06% and 0.82%.
The like results for `COc1cc(C)nc2ccc(NC(=O)Nc3ccc4nc(C)cc(OC)c4c3)cc12` were, in that order, 8.47%, 6.65% and 8.59%.
Take `COc1ccc(-c2csc3ncnc(Cl)c23)cc1OC`: the values for the inhibition in assay [1], in assay [2] and in assay [3] were 3.91%, 3.53% and -0.23%, respectively.
For `Cc1sc2nc(CSc3ccccc3)nc(N3CCN(CC(=O)N4CCCC4)CC3)c2c1C`, the inhibition in assay [1] worked out at 5.03%; in assay [2], 5.88%; in assay [3], 1.41%.
With `O=C(/C=C/c1ccc(Cl)c(Cl)c1)NCCCCCN1CCCN(C(=S)Nc2ccc(Cl)cc2)CC1`, the inhibition in assay [1] came out at 1.38%; in assay [2] it was 1.56%; in assay [3], 1.57%.
Consider `COc1ccc(Nc2nccc(-c3c(-c4cccc(NC(=O)c5c(F)cccc5F)c4)nn4ccccc34)n2)cc1Cl`, for which the inhibition is 0.2% in assay [1], 1.51% in assay [2] and -0.51% in assay [3].
In the case of `C[C@@]12C[C@@H](Nc3nc(NCCc4ccc(O)cc4)nc(N4CCNCC4)n3)C[C@@H](C1)c1cccc(Cl)c1O2`, the inhibition in assay [1] is -1.38%; in assay [2], -1.84%; in assay [3], 2.14%.
Regarding `COc1ccccc1Cn1ccnc1SCC(=O)Nc1cccc(C(F)(F)F)c1`, the inhibition in assay [1] was 0.58%; in assay [2] it was 0.38%; in assay [3], -0.75%.
With `COc1cc(C=Cc2ccc3ccccc3n2)cc(Br)c1OCC(=O)N(C)C`, the values for the inhibition in assay [1], in assay [2] and in assay [3] were 6.85%, -1.14% and -0.95%, respectively.
The like results for `O=C(Nc1cccc(-c2ccc(-c3nc4ccccc4[nH]3)cc2)c1)c1cnn2cccnc12` were, in that order, -0.77%, -0.45% and -0.33%.
Consider `CCCCCCNc1cc(C)nc(NC(=N)Nc2cccc(C(F)(F)F)c2)n1`, for which the inhibition in assay [1] worked out at 1.36%; in assay [2], 3.48%; in assay [3], 4.89%.
For `CCCCCCCCn1c2c(c(=N)c3c1CCC3)CCCC2`, in that order: 94.4%, 95.9% and 92.6%.
The like results for `CC(C)CNCc1ccc(-c2cccc(CN(C(=O)NCCc3ccccc3)C3CCN(Cc4ccccc4)CC3)c2)cc1` were, in that order, 9.24%, 11% and 8.02%.
